In the supplement of paper PMC10981050:
Structures can show the parent of a compound that is named as a salt.

What follows are compounds tested on MOLM14 (assay: cell viability relative to vehicle control; higher = less cytotoxic). Conditions: 10 µM; SRSF2 genotype: SRSF2 wt/wt.
How it was run: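 Four leukaemia lines, as CRISPR-edited mutant clones and isogenic wild-type clones, were tested against Selleck bioactive, kinase and epigenetic probe libraries after removal of identity-inconsistent compounds. Cells were exposed to a single 10 µM dose for 48 h, and CellTiter-Glo luminescence was then read. Viability was calculated relative to the on-plate vehicle control.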

Compared with `CCc1c(O)cc(O)c(C(=O)c2ccc(OCCN3CCOCC3)c(OC)c2)c1CC(=O)N(CCOC)CCOC`, `CCC(=O)Nc1cccc(Oc2nc(Nc3ccc(N4CCN(C)CC4)cc3OC)ncc2Cl)c1` is higher in cell viability: 2.85% for the first, 40.7% for the second.

Compared with `O=C(NCCS(=O)(=O)c1ccc(C(F)(F)F)cn1)c1ccc(Cl)cc1`, `Clc1ccc2c(c1)CCc1cccnc1C2=C1CCNCC1` [Desloratadine] is lower in cell viability: 99.2% for the first, 94.3% for the second.

`Cc1ccc(C(=O)O)c(O)c1` [4-Methylsalicylic acid] and `CNC1CCCN(c2c(F)cc3c(=O)c(C(=O)O)cn(C4CC4)c3c2OC)C1` (stereo not drawn) [Balofloxacin] are the same in cell viability: 109% for the first, 109% for the second.

Going from `CN(N=O)C(=O)NC1C(O)OC(CO)C(O)C1O` (stereo not drawn) [Streptozotocin (STZ)] to `CO/N=C(\C(=O)N[C@@H]1C(=O)N2C(C(=O)O)=C(CSc3nc(C)c(CC(=O)O)s3)CS[C@H]12)c1csc(N)n1` [Cefodizime Sodium], the cell viability rises from 103% to 104%.

First: C=CS(=O)(=O)NC1CCN(C(=O)CNc2cc(I)c(Cl)cc2OC)CC1 [K-Ras(G12C) inhibitor 9]
Second: CCCc1nn(C)c2c(=O)[nH]c(-c3cc(S(=O)(=O)N4CCN(C)CC4)ccc3OCC)nc12 [Sildenafil citrate]
The cell viability of the first is lower: 84.1% for the first, 111% for the second.

Compared with `CNC(=O)Nc1ccc(-c2nc(N3CC4CCC(C3)O4)c3cnn(C4CCC5(CC4)OCCO5)c3n2)cc1`, `Cc1cccc(CC(=O)N2CCc3c2ccc(-c2cn(C)c4ncnc(N)c24)c3F)n1` is higher in cell viability: 28.1% for the first, 93.8% for the second.

In the case of `COC(=O)C1=C(C)NC(C)=C(C(=O)OCCN2CCN(C(c3ccccc3)c3ccccc3)CC2)C1c1cccc([N+](=O)[O-])c1` (stereo not drawn) [Manidipine (Manyper)], the cell viability is reported as 64.2%.
